# Measured values as given in PubChem BioAssay.
# A number with no mark means an inactive call. The rule behind the calls is not given here.
# Target: Pantothenate synthetase (Mycobacterium tuberculosis (strain ATCC 25618 / H37Rv)) (UniProt P9WIL5)
# Assay: Recombinant Mtb pantothenate synthetase (PanC) inhibitors, coupled enzyme, confirmatory (AID 375);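 note: 0% = full reaction with vehicle and 100% = no enzyme background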
# Conditions: coupled enzyme assay; at 10 µM, hits give high values
# Pantothenate synthetase (Mycobacterium tuberculosis (strain ATCC 25618 / H37Rv)), sequence (P9WIL5 whole entry, looked up): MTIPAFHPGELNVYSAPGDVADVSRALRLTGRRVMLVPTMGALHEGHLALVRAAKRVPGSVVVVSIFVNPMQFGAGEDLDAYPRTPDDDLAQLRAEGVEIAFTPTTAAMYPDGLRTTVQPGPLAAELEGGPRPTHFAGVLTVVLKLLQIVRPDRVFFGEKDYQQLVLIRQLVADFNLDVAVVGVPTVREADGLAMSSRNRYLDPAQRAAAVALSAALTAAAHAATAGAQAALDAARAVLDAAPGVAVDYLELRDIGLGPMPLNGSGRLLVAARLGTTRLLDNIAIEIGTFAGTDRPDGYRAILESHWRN
row,SMILES,inhibition [%]
1,Cc1cc(C)n(C(=O)C23CC4CC(CC(C4)C2)C3)n1,0
2,Cn1c(-c2cc(Br)ccc2O)n[nH]c1=S,2
3,CC(=O)c1c(C)[nH]c(C(=O)OCc2nnc(-c3ccccc3)o2)c1C,0
4,COc1cc(C2c3c(oc4c(C)cc(C)cc4c3=O)C(=O)N2Cc2cccnc2)ccc1O (stereo not drawn),0
5,c1ccc2[nH]c(-c3cscn3)nc2c1,0
6,COc1ccc(S(=O)(=O)Cc2ccc(C(=O)NCCc3ccc(S(N)(=O)=O)cc3)o2)cc1,0
7,CCCCCC1CC(CC(=O)O)C(=O)O1 (stereo not drawn),6
8,Cc1ccc(C2/C(=C(/O)c3cnn(-c4ccccc4)c3C)C(=O)C(=O)N2CCN2CCOCC2)o1 (stereo not drawn),1
9,Cc1ccc2c(c1)CCCN2C(=O)Nc1ccc2c(c1)OCO2,2
10,CCOc1ccccc1-c1nc(-c2ccc(NC(=O)Cc3ccccc3OC)cc2)no1,2
11,CCOCCn1c(CN2CCC(Cc3ccccc3)CC2)nc2c1c(=O)n(C)c(=O)n2C,0
12,CCOc1ccccc1NC(=O)CC1Nc2cc(C)c(C)cc2NC1=O (stereo not drawn),0
13,CCOC(=O)CN(C)Cc1c[nH]c2ccccc12,14
14,COC(=O)Cn1cnc2sc(C)c(S(=O)(=O)N3CCC(C)CC3)c2c1=O,4
15,CCOC(=O)CSc1nnc(Cn2nnc(-c3ccccc3)n2)n1CC,4
16,O=C(NCc1ccco1)C1CCN(c2ccc(N3CCOCC3)nn2)CC1,0
17,COc1cccc(OCCn2ccnc2)c1,4
18,Cn1c(=O)c2c(nc(CN3CCN(Cc4ccccc4)CC3)n2Cc2cccc(Cl)c2)n(C)c1=O,0
19,CC(C)C(c1nnnn1C1CCCC1)N1CCCc2ccccc21 (stereo not drawn),0
20,CC(=O)c1c(C)oc2ccc(NS(=O)(=O)c3ccc(O)c(C(=O)O)c3)cc12,4
21,COCCCN(C)C1CCN(C(=O)Nc2ccc(F)cc2)CC1,0
22,COc1ccc(OCc2nc(C#N)c(N3CCN(c4ccc(OC)cc4)CC3)o2)cc1,2
23,CCOc1ccccc1CNC(=O)CCN1C(=O)COc2ccccc21,0
